Measured values from PubChem BioAssay AID1508600 (Functional Genomics Laboratory (NCATS/FGL), 2020).
The whole screen tested about 53,000 sequences, of which about 3,700 (7%) were called active. Many of the other results were omitted from the sample, so actives are more common in it than they were. Values without a mark were called inactive.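 Rule for the calls: active = gene knockdowns whose robust z-score for IL-1 alpha signal is at least 2 or at most -2, so actives lie on both sides; inactive = the rest.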

Assay: Components of the Cytosolic LPS Sensing Pathway: Gene Identification via Genome-wide siRNA Screen;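 note: robust z of the log signal after scaling to non-targeting control siRNA wells of the plate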
Conditions: RAW264.7 macrophages, IL-1a HTRF, actives lie on both sides, screened at 100 nM (by protocol), cells primed 5 h with Pam3CSK4 first
Method in brief: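 Using IL-1a HTRF as read-out, the screen measured release from RAW264.7 cells after 48h siRNA knockdown (100 nM), 5 h Pam3CSK4 priming and 24 h cytosolic LipidA. Values were expressed relative to negative-control wells as robust z-scores.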

Sequence	z-score
GCUCAGUACCGCACAACCATT against Dus3l	-0.827
GGAGAAAGCAGAGAUAAAATT against Cdk11b	-1.8
UUGUGACCAAUUUCUGAAUTT against Pgbd1	-0.594
GGCUACAUUGUCUCAUUGUTT against Opn1mw	-0.59
GGAUAGGUUUCUGUAUUUATT against Znrf1	0.621
GCCUCUCAACAUGAAUUAATT against Gm9918	0.524
GGCAUUGAGAAGUUUGAAGTT against Fmo9	-1.07
GGCUUGGAUUUUGAAAUACTT against Srcin1	-0.792
GGUGUUCAGAUGGUUCCCATT against Exosc1	-1.19
GCAGGUUUGAUAUAAAAUCTT against Uba2	0.162
GCUGGUGUCGGCAAAUCCUTT against Wnk1	-0.62
GCUCUGAUGUCAACCUUCCTT against Fam174c	-2.23 (active)
GGUUUUGUAGGAGUCUCUCTT against Vmn1r54	0.247
GGAGAUCAAAGAAUCUUGGTT against Arhgap45	-4.45 (active)
CCGAAUCGUCCUAAACCAATT against Cyp11a1	0.284
GCGUGAUUGACAACUGGUUTT against Cphx1	0.236
GGAGGAAACACAUCAUUUGTT against Tmem131	1.15
GCACUUUGUAUAUCUUUCCTT against Btd	1.51
GGUGAUACCAUCACUUUGATT against Mark2	0.173
CCAGUGUUUGACUUGACCATT against Dpysl3	0.228
GCAUGUUGUCGACACAUGCTT against Bcl6	2.39 (active)
GGUCAGAAGUUAAUUUAUGTT against Rad23b	-0.413

Sequence	z-score
CCCUAACAAACCCUAUUAUTT against Kdm6b	-1.49
GGAAAGGCUCAAUGAGAGCTT against Nipa2	-3.3 (active)
GCUGUUUGAAGCUGAUACCTT against Fads3	-0.0526
GGACAAAGCUAUUGGGAUUTT against Olfr402	1.45
GGGCACUGACAAACGUAUUTT against Olfr433	-0.34
GCAUUUCCUAUAAUCGUUGTT against Olfr360	0.371
GGAGAAAUUCAAACAAGUATT against 4930503B20Rik	0.275
CGAGUUAGUUUUUCUGGGCTT against Tctex1d4	0.997
GAGUAGGAAUUAGAAUGAUTT against Tmem47	-0.00808
GGACAACUCGAGUCUUAAATT against Poln	1
GGGAGAAACCAUUUCAAGATT against Gm5084	0.0759
CCAUUUAAUCCAUAUUUCCTT against Gnao1	-2.05 (active)
GGAGAUGAUUUUGAACUUCTT against Retreg3	2.73 (active)
CCAUGAGUUCAGAUGAUGATT against Ints10	-1.11
CGCAGACAAGAAAUGAAGGTT against Hnf4aos	-1.98
GGACUACGUAUUUUCCCUGTT against Cyc1	-0.39
GGAUCUGAAAAAAUUAAGCTT against Stat2	0.65
CGGCUCACUAGCAGUGUCUTT against Ppm1b	-0.209
GGAAAGAUUCCGAACAAUUTT against Rab8b	2.12 (active)
CCUGAACUAUAGAUGGAUUTT against Manba	3.37 (active)
GGGUUCUGGGAAGGUAUAUTT against Olfr705	-2.54 (active)
GGUCUGCUUUGUCUUGGUGTT against Olfr829	0.126

Sequence	z-score
GGCAGAAUGGGCUUAUGUCTT against Trabd	-2.54 (active)
GGAGGAGUUUGACUUCGACTT against Alox12	-0.109
GGAUGUUCCAUUUCUAAGCTT against Zfp30	-3.76 (active)
GGAUUCCAAAUGCUUACAATT against Lysmd3	0.757
GCGAGGAGAGUGUGUUUUCTT against Bop1	2.08 (active)
GGAUGAAAGUCCAACCACATT against Tulp2	-0.17
UCUGUGGACCAGGAUUUGGTT against Pcsk1n	-2.8 (active)
GGCAUUUGCACAGUUUAUGTT against Upp2	-1.42
CGAAAUUUAACUUGAACAGTT against Toporsl	0.659
GGAACUGGCCAAGUUUAAATT against Ing3	0.653
GGAGAGGAGACACAUCAGUTT against Gnpat	-0.067
CCCACAGCUCUGACAUUUUTT against Fbxo6	-0.315
GCCAGUGGUAUCUGGAAGUTT against Brca2	0.0865
GGAGAAAGAUGUUUACCGATT against Hyal2	-0.533
GCUAGAGUAGCUUUGGGCATT against Glra3	1.37
GGAAGAGAAACGACAAAAUTT against Olfr293	1.46
GCGGAACAUCUUAGCUUAATT against Perm1	-0.111
GGCUAUUGUGGAGAAGAUCTT against Cblif	-2.07 (active)
GGUUAAUUCCAACAAAGCATT against Orc4	-0.529
GGUAACUUCCCAGGAGGGATT against Bcl9	0.549
GGUGUUCAGACUACCCUCUTT against Serpina3m	-1.16
GGUGCACUCUGUCAGUUCATT against Col27a1	-0.352

Sequence	z-score
CCUGAUUGACGACAGUAAGTT against Mcrs1	0.519
GGUUAAGUUACUAACCCAGTT against 4931406C07Rik	1.01
CCGAGAACAGUUGAAGAAGTT against Srbd1	0.174
GCCGCUACUCUCCUCAAAATT against Card19	-0.329
CGUUGCUGUUGUGGUCUUGTT against Olfr1232	-2.71 (active)
GCUGUGUAUGUAUUUCAUGTT against Rnf128	0.549
GGCCUUUGAGAAGAACAUUTT against Copz1	-2.16 (active)
GGAAAAGGUUAAACUUUGATT against Cenpc1	0.165
GCGGCCUCUUGAAUGAUUCTT against Ccndbp1	2.16 (active)
GGAAGCCACCUUAACAUUATT against Osgin1	-0.814
GCCGUCAGAUGACAACUAGTT against Lta	0.481
CCCUCUGAACUAUAUGACUTT against Olfr700	-1.09
GGUAUUAUGACUGUAAAGGTT against Endou	0.0412
GGAAAAAUGGCAACUUCAATT against Dock3	0.766
GCUGCACAAGUGCAUUUUUTT against Srp14	-1.34
GGAGUUGGAUAUUCUAAAATT against B3gntl1	-0.64
GGCGAAUGAAGGUUUCUGGTT against Pex11b	-0.581
GGUGGAUGUUCGCAUGAUUTT against Ip6k1	-1.2
CGUGAUCCCACAGAUGUAGTT against Csrp3	-0.649
GGGCAGGAAAAAAAAUUCATT against Vps13b	1.68
GCUUUUACCGUUACGUCUUTT against Uggt1	2.18 (active)
GCGACCAUUUCGUUUUAGUTT against Frat1	1.07

Sequence	z-score
GCUCCAACAAGGCAUAAAATT against Dis3	-1.71
GGAUGGCAGCUUUGACCUUTT against Cdc42ep2	0.566
GGUCUGUACUUGUUUAGAATT against Vwa3b	0.42
CCUCAUGCAGCUCAAUCUATT against Prelp	-2.41 (active)
CCCAAUCAGCAUUUGCUCUTT against H2-M10.3	0.104
CCAUUCUGAAUCUCUAAUCTT against Pigw	0.134
UCAGCGAGCUUUAACCUUUTT against Olfr1028	0.26
GCUAUGUAACACACCGCUGTT against Ticam1	-1.24
GGUGAUGGAAUACCAAAGGTT against Dnajc28	-0.736
GCUUGGCCGUGAUUGUUGCTT against Fndc10	2.35 (active)
GCCUUGGCUGAAACUCUCATT against Cybb	0.612
CCUUAUUACACACACCCUGTT against Gja3	0.398
GGUUGUCUUUCUACUCGGGTT against Plpp1	1.37
CGAAUUCAAAAAGCUAGAGTT against Gsto1	0.0531
GGGACACACCAUCAAAAGGTT against Kank4	-2.32 (active)
GGUCCUAACAUCCAGAGUGTT against Zfp438	-1.06
GGCUUUCACGCUUUGACAATT against Ap1m2	0.209
CCCGUUCGUGCAUGAGUUATT against Lpcat4	0.532
GGAAUUAUAGGACUUGUUCTT against Serinc1	0.256
GCUAUCUCGGUGUCAACUUTT against Aqp7	-1.26
